In the supplement of paper PMC6555819:

Tests used:
Assay in all cases: PBM binding z-score (relative to random genomic background probes); higher = stronger binding; sequences stand for … in GC…GCGATTGACAGCGTAGAATGAAGG
[1] = system: FXR:RXRa (NR concentration 270 nM, RXRa partner concentration 90 nM)
Summary of the method: (§1)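 Probes were double-stranded and carried 34-nt variable regions with direct-repeat seeds, single-nucleotide variants, half-site ablations and random human genomic background sequences, printed on custom Agilent 4×180K protein-binding microarrays. Arrays were incubated 1 h with ligand-free nuclear receptor dimers in PBS pH 7.4, 2% milk, 0.02% Triton X-100, 1 mM DTT, 0.2 mg/mL BSA and 0.4 mg/ml salmon testes DNA. Antibodies against each partner (one per run) detected binding, and scanned fluorescence was regression-normalized. Binding z-scores use the random background probes as reference.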

[2] = system: LXRa:RXRa (NR concentration 270 nM, RXRa partner concentration 90 nM)
Summary of the method: as §1

[3] = system: LXRa homodimer (NR concentration 270 nM)
Summary of the method: as §1

[4] = system: LXRb:RXRa (NR concentration 270 nM, RXRa partner concentration 90 nM)
Summary of the method: as §1

[5] = system: LXRb homodimer (NR concentration 270 nM)
Summary of the method: as §1

[6] = system: PPARa:RXRa (NR concentration 270 nM, RXRa partner concentration 90 nM)
Summary of the method: as §1

[7] = system: PPARg:RXRa (NR concentration 180 nM, RXRa partner concentration 90 nM)
Summary of the method: as §1

[8] = system: PPARg:RXRa 270nM:90nM, anti-RXR (NR concentration 270 nM, RXRa partner concentration 90 nM)
Summary of the method: as §1

[9] = system: PPARg:RXRa 30nM:10nM, anti-RXR (NR concentration 30 nM, RXRa partner concentration 10 nM)
Summary of the method: as §1

[10] = system: PPARg:RXRa 90nM:30nM, anti-RXR (NR concentration 90 nM, RXRa partner concentration 30 nM)
Summary of the method: as §1

[11] = system: PPARg:RXRa DBDmut IVT, anti-RXR (DBD mutation: RXRa K156A/R161A, NR concentration 270 nM, RXRa partner concentration 90 nM)
Summary of the method: as §1

[12] = system: PPARg:RXRa IVT, anti-PPARg (NR concentration 270 nM, RXRa partner concentration 90 nM)
Summary of the method: as §1

[13] = system: PPARg DBDmut:RXRa IVT, anti-PPARg (DBD mutation: PPARg1 K132A/R137A, NR concentration 270 nM, RXRa partner concentration 90 nM)
Summary of the method: as §1

[14] = system: PPARg DBDmut IVT, anti-PPARg (DBD mutation: PPARg1 K132A/R137A, NR concentration 270 nM)
Summary of the method: as §1

[15] = system: PPARg homodimer (NR concentration 180 nM)
Summary of the method: as §1

[16] = system: PXR:RXRa (NR concentration 270 nM, RXRa partner concentration 90 nM)
Summary of the method: as §1

[17] = system: PXR homodimer (NR concentration 270 nM)
Summary of the method: as §1

[18] = system: RARa:RXR (NR concentration 270 nM, RXRa partner concentration 90 nM)
Summary of the method: as §1

[19] = system: RARa homodimer (NR concentration 270 nM)
Summary of the method: as §1

[20] = system: RARb:RXRa (NR concentration 270 nM, RXRa partner concentration 90 nM)
Summary of the method: as §1

ATATGTAGGTTACATCCGGTTCATTCAGGCTATG
PBM binding z-score [1]: 1
PBM binding z-score [2]: 4.13
PBM binding z-score [3]: 1.07
PBM binding z-score [4]: 2.07
PBM binding z-score [5]: 0.614
PBM binding z-score [6]: 3.53
PBM binding z-score [7]: 5.17
PBM binding z-score [8]: 4.39
PBM binding z-score [9]: 2.2
PBM binding z-score [10]: 3.81
PBM binding z-score [11]: 7.75
PBM binding z-score [12]: 7.32
PBM binding z-score [13]: 3.76
PBM binding z-score [14]: 2.01
PBM binding z-score [15]: 1.08
PBM binding z-score [16]: 3.66
PBM binding z-score [17]: 5.68
PBM binding z-score [18]: 1.55
PBM binding z-score [19]: 0.415
PBM binding z-score [20]: 1.22

GTACCAAGGTGACTAGGTCGTTGATGAGTAGGCG
PBM binding z-score [1]: 0.348
PBM binding z-score [2]: 0.174
PBM binding z-score [3]: -0.398
PBM binding z-score [4]: -0.125
PBM binding z-score [5]: -1.01
PBM binding z-score [6]: 1.59
PBM binding z-score [7]: 1.89
PBM binding z-score [8]: 1.69
PBM binding z-score [9]: 0.141
PBM binding z-score [10]: 0.756
PBM binding z-score [11]: 1.99
PBM binding z-score [12]: 3.81
PBM binding z-score [13]: 0.227
PBM binding z-score [14]: -0.333
PBM binding z-score [15]: 0.145
PBM binding z-score [16]: 0.12
PBM binding z-score [17]: -0.403
PBM binding z-score [18]: 0.639
PBM binding z-score [19]: 0.0203
PBM binding z-score [20]: 1.55

AGAATGAGGTTATTAAAATCAGGGAATTGCGGTC
PBM binding z-score [1]: 1.11
PBM binding z-score [2]: 1.04
PBM binding z-score [3]: 0.0738
PBM binding z-score [4]: 1.21
PBM binding z-score [5]: 0.192
PBM binding z-score [6]: 2.3
PBM binding z-score [7]: 1.02
PBM binding z-score [8]: 1.43
PBM binding z-score [9]: 0.509
PBM binding z-score [10]: 0.902
PBM binding z-score [11]: 3.19
PBM binding z-score [12]: 2.38
PBM binding z-score [13]: 0.973
PBM binding z-score [14]: 0.541
PBM binding z-score [15]: 0.649
PBM binding z-score [16]: 1.13
PBM binding z-score [17]: 0.34
PBM binding z-score [18]: 1.44
PBM binding z-score [19]: 0.843
PBM binding z-score [20]: 1.25

TGAATGAGGTTATAAGATCGGGGAACGTTGCAAA
PBM binding z-score [1]: 1.36
PBM binding z-score [2]: 1.27
PBM binding z-score [3]: -0.276
PBM binding z-score [4]: 1.05
PBM binding z-score [5]: 0.228
PBM binding z-score [6]: 2.6
PBM binding z-score [7]: 0.897
PBM binding z-score [8]: 1.59
PBM binding z-score [9]: 0.637
PBM binding z-score [10]: 1.13
PBM binding z-score [11]: 1.5
PBM binding z-score [12]: 1.78
PBM binding z-score [13]: 1.32
PBM binding z-score [14]: 0.272
PBM binding z-score [15]: -0.104
PBM binding z-score [16]: 0.636
PBM binding z-score [17]: -0.242
PBM binding z-score [18]: 1.05
PBM binding z-score [19]: -0.252
PBM binding z-score [20]: 1.08

GCTAGCAGGCCATTTGGGTCTCTCAATGACGGGC
PBM binding z-score [1]: -0.43
PBM binding z-score [2]: -0.541
PBM binding z-score [3]: -0.417
PBM binding z-score [4]: -0.913
PBM binding z-score [5]: -1.24
PBM binding z-score [6]: -0.217
PBM binding z-score [7]: -0.0162
PBM binding z-score [8]: -0.509
PBM binding z-score [9]: -1.01
PBM binding z-score [10]: -0.9
PBM binding z-score [11]: 0.644
PBM binding z-score [12]: 0.258
PBM binding z-score [13]: -0.858
PBM binding z-score [14]: -1.65
PBM binding z-score [15]: -0.8
PBM binding z-score [16]: -0.469
PBM binding z-score [17]: -0.68
PBM binding z-score [18]: -0.418
PBM binding z-score [19]: -1.34
PBM binding z-score [20]: 0.0129

TCAGCTAGGTCAACGATGGTCAGCTAATCTGCTA
PBM binding z-score [1]: 3.13
PBM binding z-score [2]: 2.34
PBM binding z-score [3]: -0.215
PBM binding z-score [4]: 1.41
PBM binding z-score [5]: -0.491
PBM binding z-score [6]: 3.2
PBM binding z-score [7]: 2.64
PBM binding z-score [8]: 2.95
PBM binding z-score [9]: 2.5
PBM binding z-score [10]: 2.66
PBM binding z-score [11]: 4.15
PBM binding z-score [12]: 4.22
PBM binding z-score [13]: -0.361
PBM binding z-score [14]: -0.524
PBM binding z-score [15]: 1.38
PBM binding z-score [16]: 1.42
PBM binding z-score [17]: -0.591
PBM binding z-score [18]: 1.96
PBM binding z-score [19]: -0.477
PBM binding z-score [20]: 4.05

ATCTCTAGGTAAGACTCAGTTCAGTGTAGAACGC
PBM binding z-score [1]: 0.302
PBM binding z-score [2]: 0.547
PBM binding z-score [3]: 0.708
PBM binding z-score [4]: 0.286
PBM binding z-score [5]: 0.886
PBM binding z-score [6]: 0.0925
PBM binding z-score [7]: -0.0106
PBM binding z-score [8]: 0.309
PBM binding z-score [9]: 0.182
PBM binding z-score [10]: 0.398
PBM binding z-score [11]: 2.3
PBM binding z-score [12]: 1.23
PBM binding z-score [13]: 0.993
PBM binding z-score [14]: 0.824
PBM binding z-score [15]: 1.01
PBM binding z-score [16]: 1.15
PBM binding z-score [17]: 1.68
PBM binding z-score [18]: 0.389
PBM binding z-score [19]: 1.23
PBM binding z-score [20]: 0.291
